Screening results (PubChem BioAssay)
Shown is part of a subset that was picked to be rich in hits.
Methyltransferases = Primary Screen for Target Class Profiling of Small Molecule Inhibitors of Methyltransferases | hit rate 3.9% among 25,000 | purified enzyme, MTase-Glo SAH luminescence; stronger effect = lower value | calls only at 40 µM | AID 1745853, 2022; call rule not given here
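Each enzyme was assayed with SAM and its substrate. SAH formation detected by MTase-Glo luminescence; single-point 40 uM screen[…].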
Active calls of the source: *; i = inactive; + = active, no number; ! = not confirmed by another sample. % is scaled to controls: 0 for no effect and ±100 for the full control effect.

SMILES	Methyltransferases
CC1(C)CC[C@]2(C(=O)O[C@@H]3O[C@H](CO)[C@@H](O)[C@H](O)[C@H]3O)CC[C@]3(C)C(=CCC4[C@@]5(C)C[C@@H](O)[C@H](O)C(CO)(CO)C5CC[C@]43C)C2[C@@H]1O (stereo partly drawn)	+
CCCn1c(=O)c2ccc(C(=O)NC(C)CC)cc2n2c(=O)[nH]nc12 (stereo not drawn)	i
COc1ccc(CCNC(=O)CCc2nnc3n(Cc4ccc(Cl)cc4)c(=O)c4ccccc4n23)cc1OC	i
O=C(Nc1ccccc1)Nc1ccc(-c2ccc(C(=O)C3CCCC3C(=O)O)cc2)cc1 (stereo not drawn)	i
CCOc1ccc(N2C(=O)c3cc4sc(CC)cc4n3CC2(C)C(=O)NC2CCC(C)CC2)cc1 (stereo not drawn)	i
Cc1ccccc1Cn1nc2n(C(C)C)c(=O)c3ccc(C(=O)NC4CCCC4)cc3n2c1=O	i
COc1ccc(Cn2c(=O)c3ccccc3n3c(-c4ccc(O)cc4)nnc23)cc1	i
CSc1ccc(CNC(=O)c2cc3n(n2)CC(C)(C(=O)NCCC(C)C)N(C)C3=O)cc1 (stereo not drawn)	i
CCc1ccc(CN2C(=O)c3cc4ccccc4n3CC2(C)C(=O)NCCC(C)C)cc1 (stereo not drawn)	i
COc1cc(NS(=O)(=O)c2cc3c(cc2C)n(C)c(=O)n3C)cc(OC)c1	i
C[C@@H]1O[C@@H](O[C@H]2[C@H](OC(=O)C34CCC(C)(C)CC3C3=CCC5C6(C)CC(O)C(O[C@@H]7O[C@H](CO)[C@@H](O)[C@H](O)[C@H]7O)C(C)(C(=O)O)C6CCC5(C)C3(CO)CC4)O[C@H](C)[C@H](O)[C@@H]2O)[C@H](O)[C@H](O)[C@H]1O[C@@H]1OC[C@@H](O)[C@H](O)[C@H]1O (stereo partly drawn)	+
Oc1cc2c(cc1O)C(c1ccccc1)CNCC2 (stereo not drawn)	+
O=S(=O)(O)c1ccc(Nc2ncnc3c2ncn3[C@@H]2O[C@H](CO)[C@@H](O)[C@H]2O)cc1	i
NC(=O)c1cccc2cn(-c3ccc(C4CCCNC4)cc3)nc12 (stereo not drawn)	+
O=C1CN(Cc2c(F)cccc2Cl)S(=O)(=O)c2ccccc2N1Cc1cccc(F)c1	i
CC(C)CCNC(=O)C1(C)Cn2nc(C(=O)NCc3ccc(Cl)cc3)cc2C(=O)N1C (stereo not drawn)	i
CC(C)OCCCNC(=O)C1c2c(n(C)c3ccccc23)SCC(=O)N1c1ccc(F)cc1 (stereo not drawn)	i
CC(C)(C)c1cc2n(n1)CC(C)(C(=O)NC1CCCCCC1)N(Cc1ccccc1)C2=O (stereo not drawn)	i
Cc1cc(C)cc(N2C(=O)CSc3c(c4ccccc4n3C)C2C(=O)NCc2ccccc2)c1 (stereo not drawn)	i
O=C1NC(=O)/C(=C/c2ccc(-c3ccc(F)cc3O)o2)S1	+
Cc1cccc(NC(=O)Cn2c(=O)oc3cc(S(=O)(=O)NCc4ccccc4)ccc32)c1C	i
NCC(CNc1nc(Nc2cccc(NC(=O)N3CCCC3)c2)ncc1I)C(=O)c1cccs1 (stereo not drawn)	+
Cc1nnc(C[C@@H]2C=C(c3ccc(Cl)cc3)c3ccccc3-n3c(C)nnc32)o1	+
Clc1ccc(N2CCN(Cc3c[nH]c4ncccc34)CC2)cc1	i
Cc1cccc(N2C(=O)c3cc(-c4ccco4)nn3CC2(C)C(=O)NC2CCCCC2)c1C (stereo not drawn)	i
SMILES	Methyltransferases
CCCN1C(=O)c2cc3occc3n2CC1(C)C(=O)NC1CCCCC1 (stereo not drawn)	i
Cc1ccccc1N1C(=O)c2cc3occc3n2CC1(C)C(=O)NC1CCCCCCC1 (stereo not drawn)	i
CCOc1ccc(CN2C(=O)c3cc4ccccc4n3CC2(C)C(=O)NC2CCCCC2)cc1 (stereo not drawn)	i
COC(=O)c1cc2n(n1)CC(C)(C(=O)NC1CCC(C)CC1)N(Cc1ccccc1Cl)C2=O (stereo not drawn)	i
CCCCN1C(=O)c2cc(C(=O)Nc3cc(Cl)c(OC)cc3OC)nn2CC1(C)C(=O)NC1CCCC1 (stereo not drawn)	i
CC[C@@]1(O)C(=O)OCc2c1cc1n(c2=O)Cc2cc3c(CN(C)C)c(O)ccc3nc2-1	+!
CN1CC2(CCOC2)N(C2CCN(C(=O)C3CCCC3)CC2)C1=O (stereo not drawn)	i
C=CC(C)(O)CC/C=C(\C)COC1O[C@H](CO)[C@@H](O)[C@H](O)[C@H]1O (stereo partly drawn)	+
CC(C)CNC(=O)c1ccc2c(=O)n(CC(C)C)c3nn(CC(=O)NCc4ccccc4)c(=O)n3c2c1	i
CCOC(=O)Cc1c(-c2ccccc2)c2cc(C)ccc2[nH]c1=O	i
CCOC(=O)c1cc2n(n1)CC(C)(C(=O)NCc1ccccc1OC)N(CCc1ccc(Cl)cc1)C2=O (stereo not drawn)	i
CCc1ccc(CN2C(=O)c3cc(C(C)(C)C)nn3CC2(C)C(=O)NCc2ccccc2)cc1 (stereo not drawn)	i
COc1cccc(CNC(=O)CSc2nnc3n(CCc4ccccc4)c(=O)c4ccccc4n23)c1	i
COc1cc(F)ccc1-c1nccc2c(=O)cc(-c3cnn(C)c3)oc12	i
Cc1cc(C(C#N)c2ccc(Cl)cc2)c(Cl)cc1NC(=O)c1cc(I)cc(I)c1O (stereo not drawn)	+
CC(C)CNC(=O)c1ccc2c(=O)n(C)c3nn(Cc4ccc(F)cc4)c(=O)n3c2c1	i
COc1cccc(NC(=O)CSc2nnc3n(C)c(=O)c4ccc(C(=O)NC5CCCC5)cc4n23)c1	i
COc1ccc2cc3n(c2c1)CC(C)(C(=O)NC1CCCCC1)N(CCCN1CCOCC1)C3=O (stereo not drawn)	i
O=C(c1ccc(C2CCCNC2)cc1)N1CCCN(c2ccc(F)cc2)CC1 (stereo not drawn)	i
CCCN1C(=O)c2cc3c(OC)ccc(OC)c3n2CC1(C)C(=O)NC1CCCCC1C (stereo not drawn)	i
OC[C@H]1O[C@@H](O[C@H]2[C@H](OCc3ccccc3)O[C@H](CO[C@@H]3OC[C@@H](O)[C@H](O)[C@H]3O)[C@@H](O)[C@@H]2O)[C@H](O)[C@@H](O)[C@@H]1O	i
Cn1c(=O)n(C)c2cc(S(=O)(=O)Nc3ccc(Cl)cc3)ccc21	i
CC1(C(=O)NC2CCCCC2)Cn2c(nc3ccccc32)C(=O)N1Cc1ccco1 (stereo not drawn)	i
Cc1ccc(NC(=O)N2CCn3c(C)ccc3C2C(C)C)c(Cl)c1 (stereo not drawn)	i
Cc1cc(C)cc(NC(=O)CCc2nnc3n(Cc4ccc(Cl)cc4)c(=O)c4ccccc4n23)c1	i
SMILES	Methyltransferases
COC(=O)c1cc2n(n1)CC(C)(C(=O)NC1CCC(C)CC1)N(c1ccc(F)cc1C)C2=O (stereo not drawn)	i
CCOc1ccc(N2C(=O)CSc3c(c4ccccc4n3C)C2C(=O)NCCC(C)C)cc1 (stereo not drawn)	i
CC(CCc1ccc(O)cc1)NCCc1ccc(O)c(O)c1 (stereo not drawn)	i
COCCOc1cc2ncnc(Cl)c2cc1OCCOC	i
CN(C)CCCc1cc(C(=O)Nc2ccc(-c3ccncc3)cc2)ccc1O	+
Nc1ncnc2c1ncn2C1CCCC1	i
CCOc1cccc(C2c3cccn3-c3sc4c(c3CN2C(=O)Nc2ccc(C)c(F)c2)CCCC4)c1 (stereo not drawn)	i
COC1C=C(C)C(O)(CO)C2(C)CCCC(C)(C)C12 (stereo not drawn)	+
COc1ccc2cc3n(c2c1)CC(C)(C(=O)NC1CCCC1)N(C1CCCC1)C3=O (stereo not drawn)	i
COc1ccc(NC(=O)N2CCCC(CN3CCC(C)CC3)CC2)cc1 (stereo not drawn)	i
COc1ccc(-c2cc3n(n2)CC(C)(C(=O)NCc2ccccc2)N(Cc2ccc(F)cc2)C3=O)cc1 (stereo not drawn)	i
Cc1ccc(C)c(N2C(=O)c3cc(-c4ccco4)nn3CC2(C)C(=O)NC2CCCCC2)c1 (stereo not drawn)	i
COc1ccc2nc([C@H]3CCN(Cc4cccnc4)C3)[nH]c2c1	i
